Compound activity as filed in PubChem BioAssay.
ATG4B inhibitor: ATG4B (human) cysteine protease inhibition | ATG4B cleavage of LC3-PLA2, NBD-HPC fluorescence, 1 h | hit rate 0.51% among 340,000 | Q9Y4P1 | inhibition, % at 8.33 µM; in the data active means inhibition above about 40%
CFTR F508del cor: CFTR F508del correction in bronchial cells; CFBE cells, YFP halide quenching; stimulated with forskolin plus potentiator P3; % fluorescence drop versus neutral controls; activity (quench increase), % at 7.58 µM; hit rate 0.36% among 350,000;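 active means mean added fluorescence quench of at least 8% versus neutral control, with both replicates also reaching 8%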;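 further: cells transiently co-express mutant CFTR-F508del with the halide-sensitive YFP; corrector assay measuring rescue of mutant channel to the surface after 24 h compound exposure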
MPTP inh: permeability transition pore inhibition; hit rate 1.4% among 360,000; inhibition, % at 10 µM; isolated mouse mitochondria, Ca2+ swelling absorbance, 30 min;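 active means inhibition of 50% or more, scaled per plate between neutral and stimulator controls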;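 further: 0% = DMSO wells given calcium and 100% = 1 mM EGTA wells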
SKN-1 inh: inhibitors of C. elegans SKN-1 | hit rate 0.49% among 360,000 | C. elegans VP596 Pgst-4::GFP/RFP ratio, acrylamide-induced, 24 h | AID 624304 | inhibition, % at 21.8 µM;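 active means interference check ratio from 0.5 to 1.5 plus GFP to RFP signal ratio inhibition reaching or exceeding a fixed threshold, cut at about 30% in these data, passing the limit was not always enough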
CendR NRP1 mod: modulators of CendR peptide binding to human neuropilin-1; O14786; FAM-RPARPAR peptide binding to NRP-1, fluorescence polarization; inhibition, % at 25 µM; hit rate 0.85% among 360,000;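 active means inhibition or corrected inhibition above about 18%, plus a signal ratio from 0.5 to 1.5, limit read from the data, passing the limit was not always enough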
Target sequence (O14786 whole entry, looked up): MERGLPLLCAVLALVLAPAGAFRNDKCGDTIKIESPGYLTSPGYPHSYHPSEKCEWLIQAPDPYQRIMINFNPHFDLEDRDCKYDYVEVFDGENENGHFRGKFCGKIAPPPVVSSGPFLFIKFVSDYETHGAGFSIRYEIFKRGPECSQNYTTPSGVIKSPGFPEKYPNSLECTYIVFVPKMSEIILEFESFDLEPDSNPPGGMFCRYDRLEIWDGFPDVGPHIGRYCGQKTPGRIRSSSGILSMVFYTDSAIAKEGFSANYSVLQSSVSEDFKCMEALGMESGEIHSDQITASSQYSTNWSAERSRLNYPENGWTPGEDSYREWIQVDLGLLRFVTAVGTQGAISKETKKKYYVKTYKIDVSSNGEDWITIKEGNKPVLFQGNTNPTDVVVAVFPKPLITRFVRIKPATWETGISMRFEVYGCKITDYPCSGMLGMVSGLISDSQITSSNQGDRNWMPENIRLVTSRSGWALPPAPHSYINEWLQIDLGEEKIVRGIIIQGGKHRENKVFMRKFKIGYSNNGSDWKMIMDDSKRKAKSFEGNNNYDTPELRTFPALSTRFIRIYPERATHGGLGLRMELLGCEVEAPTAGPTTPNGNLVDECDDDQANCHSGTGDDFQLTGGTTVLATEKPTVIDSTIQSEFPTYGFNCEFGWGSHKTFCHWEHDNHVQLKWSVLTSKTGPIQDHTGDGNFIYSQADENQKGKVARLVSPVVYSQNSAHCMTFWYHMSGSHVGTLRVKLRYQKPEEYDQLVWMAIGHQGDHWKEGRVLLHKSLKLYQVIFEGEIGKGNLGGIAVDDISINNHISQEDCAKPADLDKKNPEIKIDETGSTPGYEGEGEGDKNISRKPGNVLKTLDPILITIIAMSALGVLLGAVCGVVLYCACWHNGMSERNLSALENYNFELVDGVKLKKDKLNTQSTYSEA
* marks the source's active call; other numbers are inactive results. Sampled rows, rich in hits. Any-hit rate of the full collection: about 2.7%.

How did CCOC(=O)Cn1c(=O)n(Cc2ccco2)c(=O)c2ccc(C(=O)NC3CCCC3)cc21 do in these assays?
ATG4B inhibitor: 0; CFTR F508del cor: 1; MPTP inh: 0; SKN-1 inh: -14; CendR NRP1 mod: 33*

Results for O=C(c1ccccc1)C1CC1c1ccccc1 (stereo not drawn) ?
CFTR F508del cor: 3; MPTP inh: 0; SKN-1 inh: 5; CendR NRP1 mod: 38*

Results for Fc1cccc(F)c1/C=C/c1ccc2ccccc2n1 ?
ATG4B inhibitor: 23; MPTP inh: 0; SKN-1 inh: 51*; CendR NRP1 mod: -3

How did Cc1ccc(C(C2=C(O)CC(C)(C)CC2=O)C2C(=O)CC(C)(C)CC2=O)s1 (stereo not drawn) do in these assays?
ATG4B inhibitor: 8; MPTP inh: 2; SKN-1 inh: -1; CendR NRP1 mod: -10

How did Cc1noc(C)c1NC(=O)Nc1ccc2c(c1)C(=O)N([C@H](C)CO)C[C@H](C)[C@@H](CN(C)C(=O)NC(C)C)O2 do in these assays?
ATG4B inhibitor: -9; CFTR F508del cor: -1; MPTP inh: 0; SKN-1 inh: 14; CendR NRP1 mod: 27*

What do the screens show for `COc1ccc(S(=O)(=O)N2CC3(CN(C(=O)CN(C)C)[C@H](CO)c4c3c3ccc(OC)cc3n4C)C2)cc1`?
CFTR F508del cor: -4

How did C[C@H](CO)N1C[C@H](C)[C@@H](CN(C)C(=O)Nc2cccc3ccccc23)Oc2ccc(NS(=O)(=O)c3cn(C)cn3)cc2CC1=O do in these assays?
CFTR F508del cor: -4

How did C[C@@H]1CN([C@@H](C)CO)C(=O)c2cc(NC(=O)Nc3ccc(C(F)(F)F)cc3)ccc2O[C@H]1CN(C)C(=O)Nc1ccc(C(F)(F)F)cc1 do in these assays?
CFTR F508del cor: -5

Results for c1ccc(Cn2c[n+](Cc3ccccc3)c3ccccc32)cc1 ?
ATG4B inhibitor: 0; CFTR F508del cor: 1; MPTP inh: 0; SKN-1 inh: 35*; CendR NRP1 mod: 12

How did COc1ccccc1NC(=O)c1ccccc1Oc1ccccc1 do in these assays?
ATG4B inhibitor: 2; CFTR F508del cor: 3; MPTP inh: 3; SKN-1 inh: 1; CendR NRP1 mod: 26*

Results for CN1CCN(C(=S)NC(=O)c2ccc(C(C)(C)C)cc2)CC1 ?
ATG4B inhibitor: 0; CFTR F508del cor: 1; MPTP inh: 1; SKN-1 inh: -6; CendR NRP1 mod: 1

Results for COc1ccccc1N1CCN(C(=O)COc2cccc3ccccc23)CC1 ?
ATG4B inhibitor: -5; CFTR F508del cor: 0; MPTP inh: -1; SKN-1 inh: 10; CendR NRP1 mod: 31*

Results for CCCn1c(C)cc(C(=O)CSc2nc3nc(C)cc(C)n3n2)c1C ?
ATG4B inhibitor: -10; CFTR F508del cor: -2; MPTP inh: 5; SKN-1 inh: 7; CendR NRP1 mod: 33*

What do the screens show for `O=C1CNC[C@@H]2[C@H](c3ccc(C#Cc4cccnc4)cc3)[C@@H](CO)N12`?
CFTR F508del cor: -1

What do the screens show for `CCCC#Cc1ccc([C@@H]2[C@@H](CO)N3C(=O)CN(C(=O)Nc4cccc(F)c4)C[C@@H]23)cc1`?
CFTR F508del cor: 1

What do the screens show for `Cc1cccc(C)c1OCc1cc(C(=O)N2CCN(C3CCCC3)CC2)no1`?
ATG4B inhibitor: 30; CFTR F508del cor: 1; MPTP inh: -2; SKN-1 inh: 50*; CendR NRP1 mod: -8

Results for CCCC(=O)Nc1ccc2c(c1)C(=O)N(C)[C@@H]1CC[C@H](CC(=O)NCCc3ccccc3)O[C@@H]1CO2 ?
CFTR F508del cor: -4

How did CC1CCCC(NC(=O)CCC(=O)c2ccc(F)cc2)C1C (stereo not drawn) do in these assays?
ATG4B inhibitor: 3; CFTR F508del cor: 1; MPTP inh: 1; SKN-1 inh: -8; CendR NRP1 mod: 26*

What do the screens show for `COc1cccc(CN(C)C[C@@H]2OCc3cn(nn3)CCCC(=O)N([C@@H](C)CO)C[C@H]2C)c1`?
CFTR F508del cor: 0

What do the screens show for `COCCNC(=O)CC(c1ccccc1)c1ccccc1`?
ATG4B inhibitor: -12; MPTP inh: 9; SKN-1 inh: 36*; CendR NRP1 mod: 9

What do the screens show for `COc1ccccc1/C=N/NC(=O)c1cc2c(OC)c(OC)ccc2[nH]1`?
ATG4B inhibitor: -16; CFTR F508del cor: 9.3*; MPTP inh: 1; SKN-1 inh: 6; CendR NRP1 mod: 1

How did O=C(Cn1cnc2c(NC(=O)OCc3ccccc3)ncnc21)NCCN1CCOCC1 do in these assays?
ATG4B inhibitor: -1; CFTR F508del cor: 1; MPTP inh: -1; SKN-1 inh: 7; CendR NRP1 mod: 29*

Results for CN(C)C(CNc1ccc(S(C)(=O)=O)cc1[N+](=O)[O-])c1ccccc1 (stereo not drawn) ?
ATG4B inhibitor: -5; CFTR F508del cor: -1; MPTP inh: 0; SKN-1 inh: 3; CendR NRP1 mod: 0

How did Cc1cc2cc(CNC(=O)c3ccco3)ccc2n1C do in these assays?
ATG4B inhibitor: -6; CFTR F508del cor: 0; MPTP inh: 3; SKN-1 inh: 49*; CendR NRP1 mod: 31*

What do the screens show for `CCCC#Cc1ccc([C@@H]2[C@H](C#N)N(S(=O)(=O)c3cccc(F)c3)[C@H]2CO)cc1`?
CFTR F508del cor: 3

Results for N#CC1=C(N)OC2=C(CCc3ccccc32)C1c1ccccc1Cl (stereo not drawn) ?
ATG4B inhibitor: 16; CFTR F508del cor: 10*; MPTP inh: 8; SKN-1 inh: 18; CendR NRP1 mod: -32

How did Clc1cccc(-c2nc3ccc(Br)cn3c2Cc2ccccc2)c1 do in these assays?
CFTR F508del cor: 6; MPTP inh: 1; SKN-1 inh: 36*; CendR NRP1 mod: -35

Results for C[C@@H]1CN([C@H](C)CO)C(=O)c2cc(C3=CCCC3)cnc2O[C@@H]1CN(C)S(C)(=O)=O ?
CFTR F508del cor: 0

How did O=C(NCCC1=CCCCC1)c1ccc(=O)oc1 do in these assays?
ATG4B inhibitor: 5; MPTP inh: 0; SKN-1 inh: -20; CendR NRP1 mod: 51*

What do the screens show for `COC(=O)[C@]12C[C@H](CC(=O)N3CCSCC3)C(=O)N(Cc3ccc4c(c3)OCO4)C1=C[C@H](COCc1ccccc1)O[C@@H]2C`?
CFTR F508del cor: 0

Results for O=C(Nc1nc(-c2ccc(Cl)s2)cs1)c1ccco1 ?
ATG4B inhibitor: 5; CFTR F508del cor: 2; MPTP inh: 1; SKN-1 inh: 85*; CendR NRP1 mod: -7

How did O=C(Nc1ccc(-c2cn3ccsc3n2)cc1)C1COc2ccccc2O1 (stereo not drawn) do in these assays?
ATG4B inhibitor: 2; MPTP inh: -1; SKN-1 inh: 36*; CendR NRP1 mod: -12

Results for Cc1ccc(C(=O)NC(NC(=S)Nc2ccc(S(N)(=O)=O)cc2)C(Cl)(Cl)Cl)cc1 (stereo not drawn) ?
ATG4B inhibitor: -1; MPTP inh: 7; SKN-1 inh: 6; CendR NRP1 mod: -14
